Source: PubChem BioAssay (University of Kansas High Throughput Screening Laboratory)
mHTT CaM bind: mutant huntingtin-calmodulin interaction inhibitors – biochemical, AlphaScreen, primary screen. P42858. AlphaScreen His-mHTT/GST-CaM binding, luminescence. inhibition, % at 15 µM. 190,000 compounds, 3.6% hits;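 also: 0% = both proteins with DMSO and 100% = one protein alone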
Pf apPOL inh: Pf-apPOL inhibitors, biochemical, fluorescence; Plasmodium falciparum apicoplast DNA polymerase (apPOL); Recombinant Pf-apPOL, molecular beacon fluorescence, 1.5 h; inhibition, % at 10 µM; 210,000 compounds, 0.25% hits
* hit, by the source's call; · = no result given; ! = not active in a repeat. The sample as a whole holds a higher share of hits than the screen did. Rule as the data show it: active = inhibition above about 50%; inactive = the rest.

SMILES	mHTT CaM bind	Pf apPOL inh
Cc1ccc(Cn2c(CN3CCC(C(=O)NCCN(C)C)CC3)cc3ccccc32)cc1	99*	3
N#CSC(C#N)Cc1ccc([N+](=O)[O-])cc1 (stereo unspecified)	60*	-1
NC(N)=NN=C(/C=C/c1ccc([N+](=O)[O-])o1)/C=C/c1ccc([N+](=O)[O-])o1	100*	·
Brc1cccc(CN2CCC(N3CCCCC3)CC2)c1	10	3
CN(C)C(CNC(=O)CN1C(=O)CCC1=O)c1cn(C)c2ccccc12 (stereo unspecified)	-2	0
Cc1cccc(N2CCN(C(=O)c3ccc4c(c3)N(C)C3CCCCN3C4=O)CC2)c1 (stereo unspecified)	2	-1
O=C1N=C(c2ccccc2)S/C1=C/c1ccc2c(c1)OCO2	-3	1
COc1ccc(/C=C2/SC(=Nc3ccccc3Cl)NC2=O)cc1	43	-1
Cc1cc(=O)n2c(-c3ccc(NC(=O)C(C)Oc4ccc5c(c4)OCO5)cc3)csc2n1 (stereo unspecified)	3	-4
Cc1ccc(CNC(=O)CN(C)S(=O)(=O)c2ccc3[nH]c4c(c3c2)CCCC4)cc1	32	-1
N#CC(=Cc1[nH]c2ccccc2c1O)C(N)=NCCc1ccccc1	19	-6
O=C1[C@H](Cc2ccccc2)NC/C=C\C[C@H](c2ccc(Cl)cc2)N1Cc1ccc(Cl)cc1	99*	-6
COc1ccc(C2=NC(c3ccc(OC)c(OC)c3)NC(c3ccccc3O)C2)cc1 (stereo unspecified)	53*	-5
COc1cc(NS(=O)(=O)c2ccc3[nH]c4c(c3c2)CCCC4)cc(OC)c1OC	83*	-4
O=S(=O)(Nc1cc(Cl)cc(Cl)c1)c1ccc(Cl)cc1	-24	·
O=[N+]([O-])c1cccc(CNCC2OCCc3ccccc32)c1 (stereo unspecified)	6	-3
Cc1ccc(C(=O)N2CCC3(CC2)NC(=O)c2cc(F)ccc2N3C)c(C)c1	56*	0
O=C(Cn1ccc2ccccc21)N1CC(c2nc(-c3cccc(Cl)c3)no2)C1	60*	-3
CC(=O)NC(c1ccc(C)cc1)c1cc(Cl)c2cccnc2c1O (stereo unspecified)	100*!	2
COc1ccc(O)c(C(=O)CC(=O)c2ccccc2)c1	50*	2
O=C(Nc1ccc(Cl)cc1)C1CCN(C(=O)Cc2ccccc2)CC1	5	-16
CCC(=O)Nc1nc(C)c(-c2csc(Nc3cccc(C(C)=O)c3)n2)s1	10	-5
COc1ccc(/C=C2/N=C(c3cccc([N+](=O)[O-])c3C)OC2=O)c(OC)c1	12	5
CC(=O)NC(c1ccccc1)c1cc(Cl)c2cccnc2c1O (stereo unspecified)	100*	1
O=C1CSC(=O)N1CCOc1ccc(F)cc1	-5	2
SMILES	mHTT CaM bind	Pf apPOL inh
CCOc1ccc(C2N(c3ccc(Cl)cc3)C(=O)C3CCCN32)cc1OC (stereo unspecified)	30	-6
N=c1c(C(=O)NCCc2ccccc2)cc2c(=O)n3ccccc3nc2n1CCc1ccccc1	23	-11
Cc1ccnc(NC(c2ccc(F)cc2)c2ccc3cccnc3c2O)c1 (stereo unspecified)	98*	2
O=C(c1csc(-c2ccc(N3CCCC3)nc2)n1)N1CCOCC1	-2	0
CNc1nccc(N2CCC(CC(=O)N3CCN(c4cccc(C)c4)CC3)CC2)n1	11	2
CC1=NN(C(=O)c2ccc(Cl)cc2)C(O)(c2cccc([N+](=O)[O-])c2)C1 (stereo unspecified)	40	-11
O=C(CSCc1ccc([N+](=O)[O-])cc1)Nc1ccccc1	-1	-4
COc1ccc(Nc2c([N+](=O)[O-])cc([N+](=O)[O-])c3cccnc23)cc1	14	-4
c1ccc2nc(-c3nc4ccccc4[nH]3)ccc2c1	3	9
C=CCN1C(=O)NC(=O)/C(=C/c2ccc(-c3ccc([N+](=O)[O-])cc3C)o2)C1=O	5	3
CCN1CCN(c2ccc(C(=O)OC)cc2NC(=O)CSc2ccccc2)CC1	14	-1
CCOc1cccc(C=Nc2ccc(-c3nc4ncccc4o3)cc2)c1O	0	-2
O=C1c2ccccc2C(=O)c2c1oc1c3c(ccc21)OCN(C1CCS(=O)(=O)C1)C3 (stereo unspecified)	91*	69*!
CCCCSC1=NN2CCCC(=O)N=C2S1	-9	-5
O=S(=O)(Cc1c(F)cccc1Cl)N1CCc2nc[nH]c2C1	-6	-2
CSc1nnc2c(n1)OC(c1ccc(Br)cc1)N(C(C)=O)c1ccccc1-2 (stereo unspecified)	75*	-6
